# ± gives the standard deviation of the averaged measurements. Whole data set: some 1,900 compounds, median “normalised cell viability (NPI; 0 = phenylarsine oxide control, 1 = DMSO control)” near 1, cut for the lowest 2% near 0.039. Shown is part of a subset that was picked to be rich in the lowest values.
# Tested on: NCI-H1944
# Assay: normalised cell viability (NPI; 0 = phenylarsine oxide control, 1 = DMSO control) (fraction of DMSO control); NCI-H1944 is a non-small cell lung cancer line; higher = more viable cells (less compound toxicity)
# Settings: 6 days
# [1] = glucocorticoid arm: hydrocortisone 2.75 uM co-treatment, compound 1 µM
# [2] = glucocorticoid arm: hydrocortisone 2.75 uM co-treatment, compound 5 µM
# [3] = glucocorticoid arm: hydrocortisone 2.75 uM pre-treated 2 days and continued, compound 1 µM
# [4] = glucocorticoid arm: hydrocortisone 2.75 uM pre-treated 2 days and continued, compound 5 µM
# [5] = glucocorticoid arm: vehicle, compound 1 µM
# [6] = glucocorticoid arm: vehicle, compound 5 µM
# 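Further: CTB read-out in 384-well plates, triplicate wells, NPI normalised per plate against 1 µM phenylarsine oxide (0) and 0.1% DMSO (1) controls.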
Compound,normalised cell viability [1],normalised cell viability [2],normalised cell viability [3],normalised cell viability [4],normalised cell viability [5],normalised cell viability [6]
CO[C@H](C(=O)[C@@H](O)[C@@H](C)O)[C@@H]1Cc2cc3cc(O[C@H]4C[C@@H](O[C@H]5C[C@@H](O)[C@H](O)[C@@H](C)O5)[C@H](O)[C@@H](C)O4)c(C)c(O)c3c(O)c2C(=O)[C@H]1O[C@H]1C[C@@H](O[C@H]2C[C@@H](O[C@H]3C[C@](C)(O)[C@H](O)[C@@H](C)O3)[C@@H](O)[C@@H](C)O2)[C@H](O)[C@@H](C)O1 [Plicamycin],0.0675 ± 0.0023,0.0276 ± 0.0011,0.102 ± 0.0097,0.0631 ± 0.0043,0.0202 ± 0.0011,0.011 ± 0.0021
CC1(C2CCCC2)Cc2cc(OCC(=O)O)c(Cl)c(Cl)c2C1=O (configuration not stated),0.983 ± 0.014,0.982 ± 0.037,0.9883 ± 0.0072,0.986 ± 0.084,0.998 ± 0.011,0.9853 ± 0.0067
Cc1ccc([N+](=O)[O-])cc1S(=O)(=O)N(C)/N=C/c1cnc2ccc(Br)cn12,0.025 ± 0.0023,0.0304 ± 0.0032,0.0674 ± 0.0086,0.0802 ± 0.022,0.0104 ± 0.005,0.00623 ± 0.0011
Cc1ccc([N+](=O)[O-])cc1S(=O)(=O)N(C)C,1 ± 0.018,0.9945 ± 0.0095,1 ± 0.011,0.978 ± 0.028,1.004 ± 0.0094,1.007 ± 0.0052
CCCCC/C=C\C[C@@H](O)/C=C/c1cccc(C[C@@H](O)CCCCO)n1,1.005 ± 0.0081,1.05 ± 0.04,1.01 ± 0.015,1.04 ± 0.011,1.013 ± 0.0058,1.027 ± 0.0058
OC[C@H]1O[C@@H](n2cnc3c(N[C@H]4CCC[C@@H]4O)ncnc32)[C@H](O)[C@@H]1O,1.017 ± 0.0058,1.01 ± 0.027,1.01 ± 0.01,1.01,0.993 ± 0.015,0.9927 ± 0.0095
CC[n+]1c(/C=C/C=C2/N(C)c3ccccc3C2(C)C)sc2ccccc21,0.467 ± 0.026,0.434 ± 0.017,0.901 ± 0.032,0.798 ± 0.02,0.237 ± 0.0069,0.112 ± 0.0067
NC(N)=N[C@@H](CCC(=O)O)C(=O)O [alpha-Guanidinoglutaric acid],1.01 ± 0.01,0.983 ± 0.01,1.006 ± 0.0063,1.01 ± 0.021,0.9917 ± 0.0038,1.002 ± 0.0072
CCCCCCCCOc1ccccc1C(=O)Nc1ccc(C(=O)OCC[N+](C)(CC)CC)cc1 [Otilonium Bromide],1.03 ± 0.01,1.03 ± 0.026,1.01 ± 0.026,1.03 ± 0.025,1.007 ± 0.0058,1.003 ± 0.0058
CC[C@@H]1C(=O)N(C)c2cnc(Nc3ccc(C(=O)N[C@H]4CC[C@H](N5CCN(CC6CC6)CC5)CC4)cc3OC)nc2N1C(C)C [BI6727 (Volasertib)],0.346 ± 0.023,0.201 ± 0.025,0.58 ± 0.017,0.213 ± 0.15,0.0771 ± 0.019,0.0219 ± 0.0034
CC[C@@H]1C(=O)N(C)c2cnc(Nc3ccc(C(=O)NC4CCN(C)CC4)cc3OC)nc2N1C1CCCC1,0.535 ± 0.026,0.4 ± 0.057,0.797 ± 0.042,0.592 ± 0.083,0.0889 ± 0.011,0.0658 ± 0.0046
COc1cc(C(=O)NC2CCN(C)CC2)ccc1Nc1ncc2c(n1)N(C1CCCC1)CC(F)(F)C(=O)N2C,0.354 ± 0.024,0.359 ± 0.031,0.73 ± 0.022,0.7627 ± 0.007,0.066 ± 0.0089,0.0695 ± 0.004
